Screening results deposited in PubChem by several laboratories.
S1P4 antagonist = blocks the human S1P4 receptor; 220,000 tested, 0.26% active; S1P4-expressing cells, antagonist mode, reporter read-out; O95977; inhibition, % at 4.98 µM; in the data active = inhibition above about 29%;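 note: 0% = wells stimulated with agonist and 100% = vehicle wells without agonist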
Target sequence (O95977 whole entry, looked up): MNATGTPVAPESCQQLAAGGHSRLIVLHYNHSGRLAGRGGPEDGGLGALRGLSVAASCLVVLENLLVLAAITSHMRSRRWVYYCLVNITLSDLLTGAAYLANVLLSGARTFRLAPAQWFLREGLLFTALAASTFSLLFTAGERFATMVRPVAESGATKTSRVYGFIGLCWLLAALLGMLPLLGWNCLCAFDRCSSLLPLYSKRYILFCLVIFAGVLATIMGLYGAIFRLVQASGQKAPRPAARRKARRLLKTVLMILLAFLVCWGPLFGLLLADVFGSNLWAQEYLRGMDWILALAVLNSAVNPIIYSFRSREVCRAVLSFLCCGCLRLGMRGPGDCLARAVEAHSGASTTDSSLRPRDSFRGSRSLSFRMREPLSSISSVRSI
S1P3 antag = blocks the human S1P3 receptor; 170,000 tested, 0.27% active; Q99500; CHO S1P3 NFAT-BLA reporter, FRET fluorescence, antagonist mode; inhibition, % at 4.98 µM;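 active = inhibition above the plate cutoff, the mean inhibition of test wells on that plate plus 3 SD, cut at about 28% in these data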;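 note: cells challenged with S1P at its EC80 of 0.8 µM; blue over green emission ratio from cleaved BLA substrate after 4 h stimulation; 0% = S1P-stimulated wells and 100% = unstimulated DMSO-only wells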
Target sequence (Q99500 whole entry, looked up): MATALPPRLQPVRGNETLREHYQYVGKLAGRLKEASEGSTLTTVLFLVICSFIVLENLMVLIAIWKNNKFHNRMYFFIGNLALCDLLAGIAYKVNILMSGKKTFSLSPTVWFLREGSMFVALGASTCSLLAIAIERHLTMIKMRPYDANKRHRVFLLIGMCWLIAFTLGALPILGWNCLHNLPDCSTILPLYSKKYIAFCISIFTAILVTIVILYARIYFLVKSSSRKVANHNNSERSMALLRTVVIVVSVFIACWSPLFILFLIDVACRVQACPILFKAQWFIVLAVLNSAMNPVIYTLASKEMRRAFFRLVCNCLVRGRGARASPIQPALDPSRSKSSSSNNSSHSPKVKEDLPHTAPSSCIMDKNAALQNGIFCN
AI-2 QS mod = Vibrio harveyi AI-2 quorum sensing modulation; AID 2094; Vibrio harveyi JMH597 AI-2 luminescence/OD600 ratio, 9 h; hits give low values; strain lacks LuxN and CqsS sensors; 0 = neutral-control median; activity change, % at 7.5 µM; 300,000 tested, 0.4% active; in the data active = activity change below about -75%, passing the limit was not always enough; inconclusive = no clear call, values can overlap the other calls;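 note: luminescence divided by OD600 gain over 9 h not by final OD600 alone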
Hsp70 act = switches on Hsp70 transcription | activation, % at 10 µM | AID 1203 | HeLa Hsp70 promoter luciferase reporter, luminescence; scaled: vehicle 0, proteasome-inhibitor control 100% | 200,000 tested, 0.04% active;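 active = activation above the mean across all tested compounds plus 3 SD, cutoff set per campaign, cut at about 5.5% in these data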;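 note: 100% = MG132 at 30 µM as the positive control and 0% = DMSO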
S1P4 agonist = activates the human S1P4 receptor. activation, % at 4.98 µM. S1P4-expressing cell line, agonist reporter assay. 220,000 tested, 0.35% active. O95977; in the data active = activation above about 11%;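 note: 0% = DMSO vehicle and 100% = reference agonist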
JMH597 growth = retest Vibrio harveyi JMH597 growth inhibition. OD600 absorbance, 9 h; lacks LuxN and CqsS sensors. growth inhibition, % at 7.5 µM. 750 tested, 1% active. shares compounds with AI-2 QS mod;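 active = every replicate shows growth inhibition above 50%; inconclusive = at least half, but not all, replicates pass that cutoff; inactive = fewer than half of replicates pass it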
BB721 lum counter = retest counter-screen: luminescence loss in constitutive-on quorum sensing strain BB721; shares compounds with AI-2 QS mod; Vibrio harveyi BB721 luminescence, 9 h; inhibition, % at 7.5 µM; 750 tested, 95% active;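 active = inhibition above about 80% in every replicate, not just on average, limit read from the data; inconclusive = at least half of replicates past the limit, but not all; inactive = fewer than half of replicates past the limit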
BB721 growth rt = retest: blocks Vibrio harveyi BB721 growth. shares compounds with AI-2 QS mod. growth inhibition, % at 7.5 µM. OD600 absorbance, 9 h. 750 tested, 3% active;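 active = every replicate shows growth inhibition above 50%; inconclusive = at least half but not all replicates above 50% inhibition; inactive = under half of replicates above 50% inhibition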
JMH597 AI-2 mod = Vibrio harveyi AI-2 signaling luminescence modulation – JMH597 strain, confirmation; Vibrio harveyi JMH597 AI-2 quorum sensing luminescence, 9 h; luxN and CqsS knockout, AI-2 only; shares compounds with AI-2 QS mod; 750 tested, 97% active; inhibition, % at 7.5 µM;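 active = every replicate shows more than 75% inhibition of signal versus neutral control wells; inconclusive = half to three quarters of replicates exceed 75% inhibition; inactive = fewer than half of replicates exceed 75% inhibition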
Active calls of the source: *; ? = inconclusive; nt = no result shown. This is a sample that favours compounds with a hit; in the whole collection about 0.97% have one here.

SMILES	S1P4 antagonist	S1P3 antag	AI-2 QS mod	Hsp70 act	S1P4 agonist	JMH597 growth	BB721 lum counter	BB721 growth rt	JMH597 AI-2 mod
Cc1ccccc1OCCNC(=O)c1ccc2ccccc2n1	-21.9	-24.9	-78.5*	0.1	1.8	23.7	91.1*	6.8	93.8*
Cc1ccc(SCC(=O)OCC(=O)N(C)CC(=O)Nc2ccccc2Cl)cc1C	nt	nt	31.6	nt	nt	nt	nt	nt	nt
Cc1cc2nc(-c3ccc(=O)[nH]c3)n(Cc3ccccc3)c2cc1C	nt	nt	9.2	nt	nt	nt	nt	nt	nt
O=C(CCC1CCCCC1)Nc1ccccc1O	-13.2	-18.1	-85.0*	0.1	-1.7	23.7	93.6*	23.5	93.8*
O=C(Nc1ccccc1-c1ccccc1)c1ccc(=O)[nH]n1	nt	nt	2.3	nt	nt	nt	nt	nt	nt
COc1cccc(Nc2ncc(C#N)c(N)n2)c1	5.2	-5.8	13.5	nt	0.7	nt	nt	nt	nt
O=C1C(=O)N(c2ccc(O)cc2)C(c2ccccc2[N+](=O)[O-])/C1=C(\O)c1ccccc1 (stereo not drawn)	-2.4	-23.7	11.8	nt	1.3	nt	nt	nt	nt
O=C(CCOc1ccccc1)Nc1ccccc1	6.1	nt	-60.3	0.3	0.4	nt	nt	nt	nt
Cc1cccc(/C=N/NC(=O)Cc2ccc(Cl)cc2)c1O	nt	nt	-71.3	nt	nt	nt	nt	nt	nt
O=C(c1c[nH]c(C(=O)N2CCN(c3ccccc3F)CC2)c1)c1cccc(Cl)c1Cl	-5.0	-10.2	7.5	-0.1	0.0	nt	nt	nt	nt
CSc1cccc(-n2ccc(=O)c(C)c2C)c1	nt	nt	3.6	nt	nt	nt	nt	nt	nt
O=C(Cc1ccc(Br)cc1)Nc1ccc(S(=O)(=O)N2CCCC2)cc1	nt	nt	-96.1*	nt	nt	33.3	?	3.2	99.3*
Cc1ccc(/C=C2\SC(=S)N(CCC(=O)N3CCOCC3)C2=O)cc1	nt	nt	-4.1	nt	nt	nt	nt	nt	nt
COc1ccc(CC(=O)Nc2ccc(S(=O)(=O)NCC3CCCO3)cc2)cc1 (stereo not drawn)	-23.6	17.3	-92.7*	-0.2	-1.8	30.7	99.4*	-33.6	99.8*
CC(Oc1ccccc1)C(=O)Nc1ccc(S(=O)(=O)NCC2CCCO2)cc1 (stereo not drawn)	-13.7	11.8	?	0.1	-2.7	29.0	97.2*	-18.0	99.6*
O=C(CN1C(=O)CCS(=O)(=O)c2ccccc21)Nc1ccccc1F	nt	nt	-17.3	nt	nt	nt	nt	nt	nt
O=C(Cc1ccccc1[N+](=O)[O-])Nc1ccc(S(=O)(=O)N2CCCC2)cc1	nt	nt	?	nt	nt	15.4	92.9*	20.8	94.0*
O=C(/C=C/c1ccc(Br)o1)NCc1ccccc1	-4.3	14.1	-90.4*	0.1	0.5	12.8	96.7*	19.1	97.2*
COc1cccc(N(CC(=O)N2CCCC2)S(C)(=O)=O)c1	nt	nt	-3.3	nt	nt	nt	nt	nt	nt
Cc1ccsc1CNC(=O)c1c(-c2ccccc2)noc1C	12.1	-8.0	11.2	nt	1.0	nt	nt	nt	nt
O=[N+]([O-])c1ccc(C2CN=C(Nc3ccccc3)S2)cc1 (stereo not drawn)	-16.8	-20.6	-16.7	0.5	1.4	nt	nt	nt	nt
CCCn1c(=S)[nH]c2cc(C(=O)N3CCc4ccccc43)ccc2c1=O	-4.1	nt	?	-0.1	-0.7	-4.3	84.8*	-10.5	88.7*
CC1CCc2c(sc3nc(CN4CCN(S(=O)(=O)c5ccccc5[N+](=O)[O-])CC4)[nH]c(=O)c23)C1 (stereo not drawn)	-5.0	0.5	29.4	-0.4	3.6	nt	nt	nt	nt
Cc1ccc(NC(=O)CSCC(=O)Nc2ccccc2N2CCCCC2)cc1	nt	nt	11.3	nt	nt	nt	nt	nt	nt
CCOc1ccnc2c1c(=O)n(Cc1cc(OC)cc(OC)c1)c(=O)n2C	nt	nt	3.5	nt	nt	nt	nt	nt	nt
SMILES	S1P4 antagonist	S1P3 antag	AI-2 QS mod	Hsp70 act	S1P4 agonist	JMH597 growth	BB721 lum counter	BB721 growth rt	JMH597 AI-2 mod
O=C(Cc1ccc(Cl)cc1)Nc1ccc(S(=O)(=O)Nc2ncccn2)cc1	nt	nt	-92.0*	nt	nt	17.4	97.7*	28.1	98.8*
N#CCCN(C(=O)COC(=O)c1cc(S(=O)(=O)N2CCOCC2)ccc1Cl)c1ccc(F)cc1	nt	nt	33.8	nt	nt	nt	nt	nt	nt
CC(=O)c1ccc(NCCC(=O)c2ccccc2)cc1	6.8	5.4	-82.5*	0.1	0.8	17.7	92.9*	9.2	95.5*
CCOc1ccc(/C=C/C(=O)N(CC)CC(=O)Nc2ccc3c(c2)OCCO3)cc1OCC	nt	nt	13.4	nt	nt	nt	nt	nt	nt
O=C(CSc1nncs1)Nc1ccc(S(=O)(=O)N2CCCC2)cc1	-19.7	-0.8	-83.4*	0.0	0.7	0.4	92.9*	19.1	94.9*
Cc1cc(C)cc(NC(=O)CSCc2cc(=O)n3ccsc3n2)c1	nt	nt	-31.4	nt	nt	nt	nt	nt	nt
Cc1ccc(Cc2cnc(NC(=O)c3ccco3)s2)cc1	-19.7	nt	-86.1*	0.0	3.8	26.9	97.1*	?	98.3*
CC(C)CN1CCC(CN(C)Cc2nc(-c3cnccn3)no2)CC1	-22.6	-16.0	7.5	-0.1	1.0	nt	nt	nt	nt
CC(C)C(CCNC(=O)CN1C(=O)c2ccccc2C1=O)c1ccco1 (stereo not drawn)	-8.4	nt	-84.1*	0.5	2.0	11.8	94.4*	1.9	97.0*
Cc1ccccc1OCCNC(=O)/C=C/c1ccccc1	-31.1	5.3	-82.2*	-0.1	1.8	-27.7	93.7*	-11.6	95.7*
Cc1ccc(Oc2ccc(NC(=O)c3ccco3)cc2)cc1	-14.4	-9.0	-97.3*	0.8	0.1	42.7	99.7*	?	99.8*
O=C(CN1C(=O)c2ccccc2C1=O)Nc1ccc(S(=O)(=O)NCC2CCCO2)cc1 (stereo not drawn)	-19.7	9.6	-91.1*	-0.2	-1.8	-8.9	96.1*	-31.9	97.4*
COc1cccc(C(=O)CC(=O)C(=O)Nc2cc(OC)c(OC)c(OC)c2)c1	nt	nt	7.9	nt	nt	nt	nt	nt	nt
CC(C)(C)c1ccc(C(=O)NC(=S)NCc2cccnc2)cc1	-3.5	0.5	-2.1	-0.2	3.5	nt	nt	nt	nt
CCN(CC)C(=O)Cn1cc(S(=O)(=O)CC(=O)NCCc2ccccc2)c2ccccc21	nt	nt	17.6	nt	nt	nt	nt	nt	nt
Cc1ccc(O)c(/C=N/NC(=O)Cc2ccc(Cl)cc2)c1	nt	nt	-93.3*	nt	nt	31.0	98.6*	32.8	98.9*
COc1ccc(CC(=O)Nc2ccc(S(=O)(=O)Nc3nccs3)cc2)cc1	nt	nt	?	nt	nt	-2.0	83.8*	3.2	89.0*
Oc1ccc(C[C@@H]2CNC(=S)N2CCCCC2CCCCC2)cc1	6.7	-1.9	-92.4*	-0.1	0.2	1.3	92.5*	-20.3	95.9*
O=C(NCc1ccccc1)c1nc2ccccc2s1	-2.4	-14.9	?	0.2	2.0	-3.0	91.5*	-38.5	93.9*
COC(=O)c1ccc(Cl)c(NC(=O)CN(c2ccccc2)S(=O)(=O)c2ccc(OC)cc2)c1	-15.3	-14.8	15.7	0.4	-0.6	nt	nt	nt	nt
Cc1ccc(N(CC(=O)NC2CCCC2)C(=O)CCC(=O)Nc2nc(C)cs2)cc1	nt	nt	-12.6	nt	nt	nt	nt	nt	nt
O=S(=O)(c1ccccc1)c1ccc(NCc2ccco2)cc1	-17.1	-25.1	-93.8*	-0.2	-0.1	6.8	51.9	-38.0	97.6*
Clc1nc(-c2ccccc2)ncc1Oc1ccccc1	nt	nt	-84.5*	nt	nt	18.0	97.0*	21.8	97.6*
